In all, about 310,000 compounds went through this assay and about 14,000 (4.5%) showed an effect of 50% or more. Effects have a minus sign here. For the sample, strong results were picked, then their nearest neighbours and some compounds at random.
Biological target: human ether-à-go-go-related gene (hERG) potassium channel (human, UniProt Q12809)
Experiment: primary screen, population patch clamp on CHO cells stably expressing hERG; higher = less effect of the substance
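Note: peak tail current of the secondary pulse compared with the same well before compound.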

Chain of human ether-à-go-go-related gene (hERG) potassium channel (Q12809 whole entry, looked up): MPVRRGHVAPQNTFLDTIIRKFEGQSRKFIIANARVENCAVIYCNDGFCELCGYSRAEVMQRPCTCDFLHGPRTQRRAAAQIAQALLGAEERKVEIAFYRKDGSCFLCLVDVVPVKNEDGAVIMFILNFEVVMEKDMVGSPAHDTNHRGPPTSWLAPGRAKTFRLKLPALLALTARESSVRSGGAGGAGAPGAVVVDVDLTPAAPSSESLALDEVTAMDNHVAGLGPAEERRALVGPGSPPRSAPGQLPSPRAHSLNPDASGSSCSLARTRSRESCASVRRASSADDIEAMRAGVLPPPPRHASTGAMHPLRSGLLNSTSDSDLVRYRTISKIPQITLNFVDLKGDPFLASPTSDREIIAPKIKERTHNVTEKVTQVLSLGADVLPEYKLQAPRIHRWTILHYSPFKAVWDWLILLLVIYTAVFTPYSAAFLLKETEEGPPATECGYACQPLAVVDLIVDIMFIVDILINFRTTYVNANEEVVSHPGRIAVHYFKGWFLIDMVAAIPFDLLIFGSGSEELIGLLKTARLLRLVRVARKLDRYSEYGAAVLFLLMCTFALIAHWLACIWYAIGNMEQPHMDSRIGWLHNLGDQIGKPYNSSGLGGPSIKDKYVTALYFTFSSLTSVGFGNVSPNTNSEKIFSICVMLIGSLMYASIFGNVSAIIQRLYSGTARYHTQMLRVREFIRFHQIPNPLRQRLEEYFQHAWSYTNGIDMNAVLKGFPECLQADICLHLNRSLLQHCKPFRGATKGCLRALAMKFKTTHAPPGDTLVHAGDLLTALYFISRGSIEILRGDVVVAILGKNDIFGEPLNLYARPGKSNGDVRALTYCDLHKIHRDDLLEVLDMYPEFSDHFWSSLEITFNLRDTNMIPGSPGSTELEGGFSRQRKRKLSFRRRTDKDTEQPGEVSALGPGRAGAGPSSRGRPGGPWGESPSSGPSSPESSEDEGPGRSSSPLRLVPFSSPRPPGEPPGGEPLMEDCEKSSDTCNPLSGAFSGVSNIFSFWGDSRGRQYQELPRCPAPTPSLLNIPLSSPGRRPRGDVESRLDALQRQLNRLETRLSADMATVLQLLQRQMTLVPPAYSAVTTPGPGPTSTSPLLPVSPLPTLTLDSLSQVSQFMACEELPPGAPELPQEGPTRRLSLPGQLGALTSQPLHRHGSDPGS

Compound | hERG current change (%, negative = inhibition) at 10uM [%]
CCCN(c1ccc(C)cc1)c1nc(=O)c2cccnc2s1 | -28
CC(NC(=O)CN1c2cccc3cccc(c23)S1(=O)=O)c1ccc(S(N)(=O)=O)cc1 (centres unmarked) | -25.1
c1cnc(Sc2ccc3nnnn3n2)nc1 | -56.4
Cc1c(C(=O)NCCSCc2cccc(C(F)(F)F)c2)cnn1-c1ccc(Cl)cc1 | -30.6
CC(C)N1CCN(Cc2ccc(Oc3ncccn3)cc2)CC1CCO (centres unmarked) | 10.9
CCCCOc1ccccc1C(=O)NNC(=S)NC(=O)c1ccccc1[N+](=O)[O-] | 3.48
CCCCNC(=O)c1ccc(CS(=O)(=O)c2ccc(C)cc2)o1 | 15.1
COc1ccc(NC(=O)c2ccc(Br)c(S(=O)(=O)N3CCOCC3)c2)cc1 | 1.53
Cc1ccc(SCCOCCN2CC(C)OC(C)C2)cc1.Cl (centres unmarked) | -12.4
CCc1cc(=O)oc2cc(C)cc(OCC(=O)N3CCC(C(=O)NC(C)C)(c4ccccc4)CC3)c12 | -43.6
Cc1ccc(-n2cc(-c3ccccc3)c3c(=O)[nH]cnc32)cc1 | 8.89
CCN(CC(=O)Nc1c(F)cccc1F)C(=O)C1CCCN(C(=O)c2ccc(Cl)cc2)C1 (centres unmarked) | -31.5
COc1ccc(CN2CCN(C(C)C(=O)NC(C)c3ccc(F)cc3)CC2)cc1F (centres unmarked) | -62
O=C(c1ccc2oc(CCc3ccccc3)nc2c1)N1CCC(O)CC1 | 14.9
CC(=O)Nc1cccc(C(=O)NC(C)c2ccc(-n3ccnc3)cc2)c1 (centres unmarked) | -0.474
C/C(CC(=O)Nc1ccc2c(c1)OCO2)=N\NC(=O)OC(C)(C)C | -5.1
O=C(NCC1CCC(C(=O)O)CC1)OCc1ccccc1 (centres unmarked) | 3.13
O=C(c1cccc(F)c1)N1CCN(Cc2ccco2)CC1 | 4.78
COc1ccc(C)c2sc(N(CCN(C)C)C(=O)c3ccc4ccccc4c3)nc12.Cl | -20.7

Compound | hERG current change (%, negative = inhibition) at 10uM [%]
O=C(c1ccncc1)c1ccc(N2CCN(C3CC(=O)N(Cc4ccccc4)C3=O)CC2)cc1 (centres unmarked) | -76.2
CN(C)c1nc(-c2ccccc2)nc(-c2ccc(Cl)cc2)c1C#N | 8.49
CCOC(=O)c1[nH]c(C)c(/C(O)=C2\C(=O)C(=O)N(CCCN(C)C)C2c2cccnc2)c1C (centres unmarked) | 4.27
O=C(Cn1cnnn1)NCc1ccccc1 | 29.6
Cc1ccc(NC(=O)C2CCCN2C(=O)c2cccs2)cc1C (centres unmarked) | -25.5
NCc1cccc(-n2cccn2)c1.O=C(O)CC(=O)O | -8.09
Cc1ccccc1-c1ncc(CN2CCC(CO)(CCCc3ccccc3)CC2)cn1 | -10.9
O=C1CCN(CCc2ccccc2)CCN1[C@H](CSc1ccc(Br)cc1)Cc1ccccc1 | -74.6
CCN1CCN(CCCNC(=O)C(=O)c2c(C)[nH]c3ccccc23)CC1 | 3.67
O=C1CC(c2ccccc2)CC(O)=C1C=NCCCN1CCOCC1 (centres unmarked) | -9.92
CCOc1ccc(CCNC(=O)c2cccc(S(=O)(=O)N3CC(C)OC(C)C3)c2)cc1OCC (centres unmarked) | -27.3
Cc1cc(NS(=O)(=O)c2ccc(NC(=O)CSc3nc4ncc(Br)cc4[nH]3)cc2)nc(C)n1 | 20.8
COc1cc(C(=O)NNC(=O)c2cc(C)[nH]n2)cc(OC)c1OC | 18.8
O=C(NNC(=S)NC(=O)c1cccs1)c1ccc(NC(=O)c2ccccc2)cc1 | 13.7
CCOCCCn1c(=NC(=O)c2cccnc2)c(C(=O)OCC)cc2c(=O)n3ccccc3nc21 | -70.1
O=C(c1cc(=O)c2ccccc2o1)N1CCN(c2cccc(Cl)c2)CC1 | -56.4
C=CCN1CCN(C(c2ccccc2OC)c2nnnn2C(C)(C)C)CC1.Cl (centres unmarked) | -0.19
O=c1c2ccccc2cnn1Cc1n[nH]c(=S)n1-c1ccc(Cl)cc1 | 14.5
CCOc1[nH]n(-c2ccccc2)c(=O)c1C=Nc1ccccc1 | -2.58

Compound | hERG current change (%, negative = inhibition) at 10uM [%]
Cc1ccc(C2(CCNCc3ccco3)CCOC(C(C)C)C2)cc1 (centres unmarked) | -35.6
OCC1(Cc2ccc(F)cc2)CCCN(CCc2ccccc2)C1 (centres unmarked) | -45.5
Cc1ccc(N2CC(NC(=O)C(=O)c3c(C)[nH]c4ccccc34)CC2=O)cc1 (centres unmarked) | -47.8
O=C(/C=C/c1ccco1)Nc1cccc2cccnc12 | -1.87
CCOc1ccccc1N1CCN(Cc2ccc(OC)c(OC)c2OC)CC1 | -51.9
COc1ccc(Cl)cc1NC(=S)NC(=O)c1ccco1 | -31.5
O=C(N/N=C/c1cn(-c2ccccc2)nc1-c1cc2ccccc2o1)c1c[nH]c2ccccc12 | 13.2
O=C(NC(=S)NCC1CCCO1)c1ccccc1Br (centres unmarked) | 4.66
Cc1ccc(SC(C)C(=O)N2CCC(C(N)=O)CC2)cc1 (centres unmarked) | 20.1
O=C(O)C(=O)O.OC(CNC1CCCc2ccccc21)COc1ccc2ccccc2c1 (centres unmarked) | -72.3
Cl.OC(COCc1ccccc1)CN1CCc2ccccc2C1 (centres unmarked) | -25.7
O=C(Nc1ccccc1N1CCCCC1)C1CCN(C(=O)c2ccc(Cl)cc2)CC1 | -69.9
Clc1ccc(-[n+]2c(-c3cccc(Br)c3)[nH]c3nc4ccccc4nc32)cc1 | 13.5
COc1ccc(C2C(C(C)=O)=C(O)C(=O)N2CCc2c[nH]c3ccccc23)cc1 (centres unmarked) | 13.7
CNC(=O)COC(=O)c1ccccc1Oc1ccccc1 | -5.63
CCOC(=O)c1cnn(-c2ccc(C)cc2)c1N | -1.1
Cc1cc(C)cc(NC(=S)N(CCN2CCCCC2)Cc2ccco2)c1 | -74.4
O=c1c2ccccc2c(C=NCCc2ccccc2)c(O)n1Cc1ccccc1 | -5.61

Reference: article PMC4336329 (PLoS ONE, 2015)
